High-throughput results (PubChem)
SW480 rerep – inducers of DNA re-replication in SW480 colon cancer cells | SW480 DNA re-replication, Hoechst DNA content imaging, 48 h | Potency, µM (series often up to 46.1 µM), for inactives: at the top dose re-replication activation, hits mostly activators | hit rate 1.8% among 340,000; also: % of control where 0% means no effect; nearly all actives have a fitted effect of over 55% in size
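Treated cells incubate 48 hr (37 C, 5% CO2), are stained 40 min with Hoechst, and nuclear fluorescence is enumerated; a rise in nuclei with high DNA signal marks re-replication.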
MCF10A rerep – inducers of DNA re-replication in MCF 10A breast cells; MCF 10A DNA re-replication, Hoechst nuclear intensity, 48 h; Potency, µM (doses to about 46.1 µM), without a hit: at the highest dose activity, positive = re-replication, most hits filed as activators; hit rate 2.9% among 350,000; also: % of control where 0% means no effect; nearly all actives have a fitted effect of over 50% in size
ELG1 DNA repair – blocks ELG1-dependent DNA repair in HEK293T cells; HEK293T ELG1-luciferase reporter, luminescence, 16 h; DNA damage induced by 5-fluorouridine; Potency, µM (top dose mostly 46.1 µM), without a hit: at the top dose activity change, negative = inhibition, actives largely listed as inhibitors; hit rate 2.3% among 330,000; also: % is scaled to controls: 0 for no effect and ±100 for the full control effect; nearly all actives have a fitted effect of over 55% in size
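DMSO vehicle served as the neutral condition. Each well held 2,000 cells given 5-fluorouridine plus compound; after 16 hr at 37 °C/5% CO2, ONE-Glo was added and luciferase measured 30 min later.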
KB-V1 MDR tox – kills drug-selected multidrug resistant KB-V1 cells | KB-V1 MDR cells viability, CellTiter-Glo, 72 h | Potency, µM (doses to about 46.1 µM), actives largely listed as cytotoxic | hit rate 3.4% among 400,000; also: % is scaled to controls: 0 for no effect and ±100 for the full control effect; nearly all actives have a fitted effect of over 60% in size
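Cells of the MDR subline KB-V1 are plated, dosed with compound at multiple concentrations, and incubated 72 h at 37 degrees C; CellTiter-Glo is then added and luminescence read after 10 min.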
KB-3-1 cytotox – kills parental KB-3-1 adenocarcinoma cells. KB-3-1 viability, CellTiter-Glo ATP luminescence, 72 h. Potency, µM (doses to about 46.1 µM), usual class: cytotoxic. hit rate 1.4% among 400,000. AID 1347075; also: % is scaled to controls: 0 for no effect and ±100 for the full control effect; nearly all actives have a fitted effect of over 60% in size
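Cells are dispensed, compounds pinned in, plates held at 37 °C for 72 h, then CellTiter-Glo is added and luminescence read after 10 minutes. Cell line: parental KB-3-1 in phenol-red-free DMEM, 10% FBS.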
An asterisk follows results filed as active; i = inactive; ? = inconclusive; . = not tested or not shown. A selection: hits, their analogues and other compounds. The true share with any hit is near 8.2%. Calls follow the shape of the dose curve; as a rule, active = well fitted curve in the direction sought with a large enough effect; inconclusive = small, poorly fitted or top-dose-only effect, or another doubt; inactive = no such curve, though single readings can be large; an effect the other way counts as inactive or inconclusive. Potency is read from the fitted curve at half-maximal effect.

SMILES | SW480 rerep | MCF10A rerep | ELG1 DNA repair | KB-V1 MDR tox | KB-3-1 cytotox
O=C(Nc1ccc(CN2CCOCC2)cc1)c1ccc(Br)o1 | ? | 2.4% | ? | i | i
O=S1(=O)N[C@@H](Cc2ccccc2)COc2cccc(N3CCC[C@@H]3CO)c21 | . | . | . | i | i
COc1cccc(CNC(=O)CCS(=O)(=O)c2ccc3c(c2)oc(=O)n3C)c1 | 10.8% | 11.1% | 14.3% | i | i
O=C(c1cc(-n2cnnc2)ccc1Cl)N1CCN(c2nc(-c3ccccc3)cs2)CC1 | 23.1% | -3.0% | -0.4% | i | 20.6µM*
COC(=O)c1[nH]c2ccc(C)cc2c1NC(=O)CN1CCN(C(=O)c2ccccc2)CC1 | 1.1% | ? | 20.6µM* | i | i
Clc1ccsc1-c1csc(-c2cccnc2)n1 | ? | 25.9% | ? | ? | 20.6µM*
O=C(Nc1nccs1)c1ccc(Br)cc1 | 14.6µM* | -2.4% | ? | i | i
COc1cc(OC)nc(NC(=O)CN2CCN(c3ccc(F)cc3)CC2)n1 | -11.9% | 4.5% | 1.5% | 23.1µM* | i
COc1cc(C(=O)NC(=S)NNC(=O)c2ccc3c(c2)OCO3)cc(OC)c1OC | -6.2% | ? | 16.4µM* | ? | ?
CC(=O)c1ccc(C(=O)N(CCCN(C)C)c2nc3c(C)c(C)ccc3s2)cc1 | . | . | . | i | i
CC1CN(Cc2ccccc2)c2ccccc2NC1=S (centres undefined) | 2.4% | 41.0% | -2.7% | 20.6µM* | ?
Cc1ccc(-c2nnc(Nc3cccc(Cl)c3)c3ccccc23)cc1S(=O)(=O)NCC1CCCO1 (centres undefined) | . | . | . | i | i
N#Cc1ccc(/C=C/C(=O)c2cccnc2)cc1 | -27.5% | 7.31µM* | ? | ? | i
COc1ccc(OCC(=O)Nc2ccc(S(=O)(=O)N3CCOCC3)cc2)cc1 | -1.3% | -0.4% | 0.0% | i | i
Cn1c(Cc2ccccc2)nnc1SCC(=O)N1CCN(c2ccccc2)CC1 | 11.4% | ? | ? | i | ?
O=C(CN1C(=O)c2ccccc2C1=O)N1CCOCC1 | -2.0% | -8.1% | 6.3% | ? | i
CCOC(=O)c1ccc(NC(=O)N2CCN(c3ccccn3)CC2)cc1 | 2.3% | -0.4% | ? | 16.4µM* | i
Cc1ccc(C(=O)Nc2nc(-c3ccccn3)cs2)s1 | -4.1% | 17.6% | ? | i | i
COc1ccc(/C=N/NC(=O)c2cccnc2)cc1COc1ccc([N+](=O)[O-])c(C)c1 | 11.6µM* | 2.06µM* | 14.6µM* | ? | 6.51µM*
Clc1ccc2c(Cl)cc[n+](CCC3CCCCC3)c2c1 | . | . | . | i | i
CCOC(=O)c1[nH]c(C)c(C(=O)OCc2ccccc2F)c1C | 7.31µM* | 8.2µM* | ? | 2.31µM* | 4.61µM*
CC(C)(C)CC(=O)NCc1cccs1 | -8.4% | -6.5% | 12.4% | i | i
FC(F)(F)c1nc2ccccc2n2c(-c3ccc(Cl)cc3Cl)nnc12 | ? | 25.6% | -1.9% | ? | 18.4µM*
CCCc1cc(C(=O)NNC(=S)Nc2cccc(C)c2)cs1 | -8.7% | 20.2% | ? | 14.6µM* | i
COc1cccc(NC(=O)CSc2nnc(-c3cccc(OC)c3)o2)c1 | . | . | . | i | i
O=C1c2ccccc2[C@@H]2C[C@@H](O)[C@H](Nc3cccc(Cl)n3)CCN12 | -3.8% | 1.1% | ? | i | i
O=C(COc1ccccc1Br)N1CCN(c2ccccc2)CC1 | 7.1% | 14.1% | -2.9% | 18.4µM* | i
Cc1ccc(S(=O)(=O)N2c3ccccc3-c3c(ssc3=S)C2(C)C)cc1 | ? | ? | -8.9% | 20.6µM* | ?
CCc1nnc(NC(=O)CSc2nnc(COc3ccccc3)n2-c2ccc(C)cc2)s1 | 5.9% | 4.8% | 8.9% | i | i
